Where “and” joins values, the source holds several entries; their conditions need not be identical. Equal entries are not always repeated. Calls of active or inactive are those of the source.
Tests used:
[1] = system: Plasmodium falciparum Sir2 (PF13_0152, Sir2A); assay: Plasmodium falciparum Sir2A binding compounds – biochemical, small-molecule microarray, 635 nm fluorescence, primary screen (AID 1098); conditions: fluorescence 635 nm, higher = more signal;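 note: score merges spot fluorescence intensity with its signal-to-noise ratio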
[2] = probe aDKK1 binding to arrayed compounds – biochemical, biotinylated probe, 635/667 nm fluorescence, primary screen (AID 1099); conditions: small-molecule microarray, higher = more signal;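 note: score merges 667nm spot fluorescence with signal to noise across triplicate slides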
[3] = probe aCHRDL2 binding to arrayed compounds – biochemical, biotinylated probe, 635/667 nm fluorescence, primary screen (AID 1100); conditions: small-molecule microarray, higher = more signal
[4] = change in splice reporter luminescence, either direction, cell-based, HEK293, spliceosome inhibition project, primary screen (AID 1101); conditions: HEK293 splicing luciferase reporter, 24 h, higher = more signal, called active from +8 up or from −8 down;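 note: HEK293 cells carrying a splicing-competent luciferase reporter gene; test concentration not given here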
[5] = biological target: Fibroblast growth factor 10 (Homo sapiens) (UniProt O15520); assay: compounds binding fibroblast growth factor 10 – biochemical, small-molecule microarray, 635 nm fluorescence, primary screen (AID 1102); conditions: FGF10 binding, fluorescence 635 nm, higher = more signal
[6] = system: glycogen synthase kinase-3 (GSK3A per assay name; protocol says GSK3B); assay: compounds binding glycogen synthase kinase-3 – biochemical, small-molecule microarray, 635 nm fluorescence, GSK3A, primary screen (AID 1103); conditions: fluorescence 635 nm, higher = more signal; note: the record names both GSK3A and GSK3B
[7] = biological target: Epidermal growth factor receptor (Homo sapiens) (UniProt P00533); assay: compounds binding epidermal growth factor receptor – biochemical, small-molecule microarray, 635 nm fluorescence, primary screen (AID 1104); conditions: EGFR binding, higher = more signal;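 note: score merges 667 nm emission intensity with spot signal to noise over triplicate slides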
[8] = biological target: Follistatin-related protein 3 (Homo sapiens) (UniProt O95633); assay: compounds binding follistatin-related protein 3 – biochemical, small-molecule microarray, 635 nm fluorescence, primary screen (AID 1105); conditions: FSTL3 binding, higher = more signal;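 note: score merges emission near 667 nm and signal to noise per printed spot across three slides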
[9] = biological target: Dickkopf-related protein 1 (Homo sapiens) (UniProt O94907); assay: small molecules binding DKK1 protein – biochemical, small-molecule microarray, 635 nm fluorescence scan, primary screen (AID 1106); conditions: higher = more signal;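 note: score merges emission near 667 nm with signal to noise over three replicate slides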
[10] = system: Inhibin beta A chain (activin A); assay: small molecules binding activin A – biochemical, small-molecule microarray, 635 nm fluorescence scan, primary screen (AID 1107); conditions: INHBA, higher = more signal;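 note: mouse activin A protein probed at 4.33 µg/mL on printed slides; score merges bound-protein fluorescence near 667 nm with spot signal-to-noise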
[11] = system: Human papillomavirus type 1a protein E7 (residues 44-93); assay: small molecules binding HPV E7 44-93 – biochemical, small-molecule microarray, residues 44-93, 635 nm fluorescence, primary screen (AID 1108); conditions: fluorescence 635 nm, higher = more signal;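 note: E7 fragment applied at 1 µg/mL in TBST for 1 h at 4 C; score combines spot fluorescence with its signal to noise ratio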
[12] = hepatitis C replication reporter changes, two-sided – Huh7 cells, luciferase reporter, HCV replication inhibitor project, primary screen (AID 1109); conditions: Huh7 HCV replicon luciferase reporter, 48 h; higher = more signal;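 note: huh7 hepatoma cells harbouring a luciferase neomycin HCV replicon reporter; luciferase luminescence as measure of HCV replicon replication; test concentration not given here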
[13] = biological target: Left-right determination factor 2 (Homo sapiens) (UniProt O00292); assay: small molecules binding LEFTY2 protein – biochemical, small-molecule microarray, 635 nm fluorescence scan, primary screen (AID 1110); conditions: higher = more signal
[14] = biological target: Calmodulin-1 (Homo sapiens) (UniProt P0DP23); assay: small molecules binding calmodulin-1 with EGTA – biochemical, small-molecule microarray, Cy5-labelled CALM1, profiling panel (AID 1111); conditions: Cy5-CALM1 binding fluorescence, higher = more signal;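 note: labelled calmodulin applied in Tris saline Tween buffer holding calcium plus EGTA and DTT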
[15] = biological target: Calmodulin-1 (Homo sapiens) (UniProt P0DP23); assay: small molecules binding Ca-loaded calmodulin-1 – biochemical, small-molecule microarray, Cy5-labelled CALM1, plus calcium, artefact control for SMM control-protein annotation, profiling panel (AID 1112); conditions: Cy5-CALM1 binding fluorescence, higher = more signal;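 note: score merges spot fluorescence with signal to noise from triplicate slides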
[16] = probe aWnt5a binding to arrayed compounds – biochemical, biotinylated probe, 635/667 nm fluorescence, primary screen (AID 1113); conditions: small-molecule microarray, higher = more signal;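 note: score merges 667 nm fluorescence intensity with signal-to-noise per printed feature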
[17] = probe aShh binding to arrayed compounds – biochemical, biotinylated probe, 635/667 nm fluorescence, primary screen (AID 1114); conditions: small-molecule microarray, higher = more signal;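 note: probe is biotin-labelled aShh protein from a stem cell growth factor screen; measures binding of labelled protein to compounds printed on the slide; score merges feature fluorescence at 667 nm with signal-to-noise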
[18] = probe aNog binding to arrayed compounds – biochemical, biotinylated probe, 635/667 nm fluorescence, primary screen (AID 1115); conditions: small-molecule microarray, higher = more signal;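 note: probe is biotinylated aNog protein used at 0.15 µg/mL for 1 h at 4 C; z-score combines 667 nm fluorescence of each spot with its signal to noise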
[19] = biological target: Torsin-1A-interacting protein 1 (Homo sapiens) (UniProt Q5JTV8); assay: compound microarray binding of lysate hLAP1 – cell lysate, small-molecule microarray, COS7 lysate, 635/667 nm fluorescence, primary screen (AID 1116); conditions: 635 nm fluorescence, higher = more signal
[20] = biological target: Alpha-bungarotoxin (Bungarus multicinctus) (UniProt P60615); assay: compounds binding labelled alpha-BTX control protein – biochemical, small-molecule microarray, Alexa647 label, 635/667 nm fluorescence, artefact control for SMM control protein annotation, profiling panel (AID 1117); conditions: alpha-BTX-A647 binding fluorescence, higher = more signal
Alpha-bungarotoxin (Bungarus multicinctus), sequence (P60615 whole entry, looked up): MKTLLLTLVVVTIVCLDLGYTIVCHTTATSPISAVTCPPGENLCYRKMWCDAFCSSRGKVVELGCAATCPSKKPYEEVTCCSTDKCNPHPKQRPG

Fibroblast growth factor 10 (Homo sapiens), sequence (O15520 whole entry, looked up): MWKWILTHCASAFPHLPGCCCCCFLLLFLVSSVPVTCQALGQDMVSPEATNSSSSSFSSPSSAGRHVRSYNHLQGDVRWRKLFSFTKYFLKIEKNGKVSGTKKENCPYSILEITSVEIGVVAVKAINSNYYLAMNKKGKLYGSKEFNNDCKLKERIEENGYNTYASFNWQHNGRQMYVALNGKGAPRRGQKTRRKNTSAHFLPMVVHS
Epidermal growth factor receptor (Homo sapiens), sequence (P00533 whole entry, looked up): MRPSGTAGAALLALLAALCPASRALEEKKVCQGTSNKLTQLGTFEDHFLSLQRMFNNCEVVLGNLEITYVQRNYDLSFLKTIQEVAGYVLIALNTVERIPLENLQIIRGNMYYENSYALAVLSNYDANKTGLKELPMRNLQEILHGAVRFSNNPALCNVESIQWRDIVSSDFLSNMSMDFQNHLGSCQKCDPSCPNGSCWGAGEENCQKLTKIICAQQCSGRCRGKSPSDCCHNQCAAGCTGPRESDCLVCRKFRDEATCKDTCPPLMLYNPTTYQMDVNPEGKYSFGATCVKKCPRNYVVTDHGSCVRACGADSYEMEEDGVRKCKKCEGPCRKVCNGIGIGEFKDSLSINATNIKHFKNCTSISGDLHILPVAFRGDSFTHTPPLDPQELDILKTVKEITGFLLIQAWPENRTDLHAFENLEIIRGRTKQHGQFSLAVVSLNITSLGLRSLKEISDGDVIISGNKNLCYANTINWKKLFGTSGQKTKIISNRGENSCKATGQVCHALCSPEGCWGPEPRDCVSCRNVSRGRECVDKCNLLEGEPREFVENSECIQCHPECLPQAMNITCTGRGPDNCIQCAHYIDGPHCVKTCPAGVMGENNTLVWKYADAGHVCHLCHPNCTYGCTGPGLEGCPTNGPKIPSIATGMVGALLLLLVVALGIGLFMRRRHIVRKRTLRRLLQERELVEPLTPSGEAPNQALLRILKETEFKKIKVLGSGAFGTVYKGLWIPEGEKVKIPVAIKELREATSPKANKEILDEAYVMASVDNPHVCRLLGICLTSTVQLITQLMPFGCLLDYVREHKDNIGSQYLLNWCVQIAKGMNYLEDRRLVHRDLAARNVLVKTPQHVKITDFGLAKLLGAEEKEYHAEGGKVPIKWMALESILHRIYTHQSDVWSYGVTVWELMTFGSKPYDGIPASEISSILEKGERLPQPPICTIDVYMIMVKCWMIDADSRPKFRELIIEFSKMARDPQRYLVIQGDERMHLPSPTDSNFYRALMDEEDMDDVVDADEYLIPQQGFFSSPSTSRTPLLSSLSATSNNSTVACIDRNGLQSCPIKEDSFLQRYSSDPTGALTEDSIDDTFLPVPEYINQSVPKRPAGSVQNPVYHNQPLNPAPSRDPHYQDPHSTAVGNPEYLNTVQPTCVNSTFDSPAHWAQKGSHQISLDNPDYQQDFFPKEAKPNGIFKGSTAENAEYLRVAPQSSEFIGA
Left-right determination factor 2 (Homo sapiens), sequence (O00292 whole entry, looked up): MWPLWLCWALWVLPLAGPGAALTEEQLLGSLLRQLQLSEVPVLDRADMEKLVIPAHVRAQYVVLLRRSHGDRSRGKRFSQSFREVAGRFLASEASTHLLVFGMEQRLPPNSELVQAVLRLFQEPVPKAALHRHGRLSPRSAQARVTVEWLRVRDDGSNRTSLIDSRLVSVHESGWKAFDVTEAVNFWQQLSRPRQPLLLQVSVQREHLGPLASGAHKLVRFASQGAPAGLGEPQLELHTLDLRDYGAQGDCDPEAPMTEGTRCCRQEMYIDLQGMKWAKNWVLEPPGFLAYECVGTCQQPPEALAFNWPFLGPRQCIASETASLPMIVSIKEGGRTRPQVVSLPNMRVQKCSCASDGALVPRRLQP
Follistatin-related protein 3 (Homo sapiens), sequence (O95633 whole entry, looked up): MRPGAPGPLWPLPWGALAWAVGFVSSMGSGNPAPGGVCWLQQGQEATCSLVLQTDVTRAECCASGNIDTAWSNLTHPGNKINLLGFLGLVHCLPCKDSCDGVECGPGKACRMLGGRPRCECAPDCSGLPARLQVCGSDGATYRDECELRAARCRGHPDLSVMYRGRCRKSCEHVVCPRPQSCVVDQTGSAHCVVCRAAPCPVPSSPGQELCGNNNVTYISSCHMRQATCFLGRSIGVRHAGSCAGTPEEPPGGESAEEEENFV
Torsin-1A-interacting protein 1 (Homo sapiens), sequence (Q5JTV8 whole entry, looked up): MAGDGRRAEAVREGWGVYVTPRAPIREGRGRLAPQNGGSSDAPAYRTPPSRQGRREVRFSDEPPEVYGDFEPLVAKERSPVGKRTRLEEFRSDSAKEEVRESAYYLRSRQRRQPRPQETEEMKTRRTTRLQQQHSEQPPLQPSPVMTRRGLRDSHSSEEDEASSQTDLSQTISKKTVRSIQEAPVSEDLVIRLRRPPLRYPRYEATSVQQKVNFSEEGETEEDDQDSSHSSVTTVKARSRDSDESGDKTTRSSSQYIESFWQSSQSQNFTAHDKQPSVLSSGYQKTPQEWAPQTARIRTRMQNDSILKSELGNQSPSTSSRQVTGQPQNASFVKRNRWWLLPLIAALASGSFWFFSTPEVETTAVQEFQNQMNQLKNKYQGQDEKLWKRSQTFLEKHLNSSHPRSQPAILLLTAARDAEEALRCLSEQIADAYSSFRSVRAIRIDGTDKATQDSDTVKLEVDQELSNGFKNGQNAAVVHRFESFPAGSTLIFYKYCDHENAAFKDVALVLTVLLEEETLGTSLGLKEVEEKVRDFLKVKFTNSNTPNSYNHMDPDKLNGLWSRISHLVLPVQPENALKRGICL
Dickkopf-related protein 1 (Homo sapiens), sequence (O94907 whole entry, looked up): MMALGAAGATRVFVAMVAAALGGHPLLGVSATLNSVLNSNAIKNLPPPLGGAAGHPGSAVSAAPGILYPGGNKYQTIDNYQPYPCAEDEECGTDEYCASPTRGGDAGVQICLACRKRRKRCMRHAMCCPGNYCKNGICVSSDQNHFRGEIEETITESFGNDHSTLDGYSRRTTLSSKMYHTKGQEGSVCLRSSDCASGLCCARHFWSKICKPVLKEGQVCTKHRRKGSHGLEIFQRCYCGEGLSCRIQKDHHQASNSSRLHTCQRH

SMILES	composite z-score [1]	composite z-score [2]	composite z-score [3]	z-score [4]	composite z-score [5]	composite z-score [6]	composite z-score [7]	composite z-score [8]	composite z-score [9]	composite z-score [10]	composite z-score [11]	z-score [12]	composite z-score [13]	composite z-score [14]	composite z-score [15]	composite z-score [16]	composite z-score [17]	composite z-score [18]	composite z-score [19]	composite z-score [20]
C=CCN(CCCCC)C(=O)C(c1cccs1)N(C(=O)/C=C\C(=O)O)c1ccc(CCO)cc1 (stereo not given)	0.274 and 0.158	-0.273 and -0.247	0.748 and 0.789	0.748 (inactive) and 0.709 (inactive)	-1.8 and -1.08	-1.01 and -0.785	-1.79 and -1.62	-1.87 and -1.55	-2.83 and -1.55	-2.66 and -1.26	0.0979 and -0.457	-0.779 and -0.741	-3.06 and -2.73	-0.783 and -0.531	0.0708 and 0.542	-0.284 and -0.211	0.289 and -0.154	-0.23 and -0.241	-0.755 and -0.0484	-0.89 and -0.874
C=C[C@H](C)[C@@H](O)c1ccc(OCCO)cc1	1.19 and -0.0088	0.892 and -0.0695	0.689 and 0.639	-0.636 (inactive) and -0.215 (inactive)	-1.09 and -0.675	-0.914 and -0.622	-1.51 and -0.966	-1.35 and -0.796	-1.05 and -0.262	-1.03 and -0.831	-1.92 and -0.467	0.15 and 0.616	-1.11 and -1.45	-0.827 and -0.366	0.717 and 0.1	-0.261 and -0.252	-0.289 and 0.0639	-0.194 and -0.381	-0.998 and 0.225	-1.12 and -0.0745
CC(C)=NOC[C@@H](O)COCc1ccco1	1.21	-0.254	-0.0658	0.638 (inactive)	-0.341	-1.15	-0.298	-0.628	0.421	0.912	-1.92	0.797	-0.168	-0.614	-0.142	-0.172	-0.138	-0.342	-0.2	-1.1
CC(C)=NO[C@@H](C)c1cc(-c2c(C)cc(C)cc2C)no1	0.624	-0.0037	0.0373	-1.47 (inactive)	0.0369	-0.166	-0.0855	-0.234	-0.289	0.952	-0.379	-0.527	0.192	-0.35	-0.264	-0.152	0.0899	-0.242	0.1	0.282
C[N+](C)(C)CCCCNC(=O)[C@@H]1C[C@@H]2C(=O)N[C@@H](CCCC[N+](C)(C)C)C(=O)N2[C@@H]1c1cccc(OCCO)c1	1.03 and 0.616	0.0631 and 0.217	-0.0665 and 0.574	-0.21 (inactive) and 0.129 (inactive)	1.51 and 1.4	1.35 and 0.785	1.33 and 0.0943	1.5 and 1.33	2.14 and 1.67	0.804 and -0.833	0.845 and 0.331	-0.552 and -0.848	1.59 and 1.49	-1.47 and -1.67	-2.01 and -0.543	-0.0758 and 0.048	0.23 and -0.0232	-0.12 and 0.0139	2.23 and 1.62	-0.257 and 1.62
COC(=O)[C@H](C)NC(=O)CCC1CC(OC(=O)NCCc2ccc(F)cc2)CC2(CCCC(COC(=O)NCCCN3CCCC3=O)O2)O1 (stereo not given in full)	1.07	-0.0361	0.778	-0.247 (inactive)	1.14	1.28	0.597	1.36	1.44	-0.0362	1.39	-2.21	1.21	0.95	-0.387	-0.172	0.0278	0.33	1.05	1.14
COC(=O)C1=C(C)N(Cc2ccccc2)[C@]23O[C@](C(=O)OC)(C(=O)N2[C@@H]1c1ccccc1)[C@@H](C(=O)OC)[C@H]3C(=O)OC	-0.16 and 0.25	-0.188 and -0.2	-0.248 and -0.593	-0.259 (inactive) and 0.0138 (inactive)	0.393 and 0.372	-0.969 and 0.317	-0.574 and 0.608	-1.14 and 0.664	-0.0647 and 0.549	0.59 and 0.153	-1.08 and 0.025	-0.685 and 1.33	-0.2 and 0.674	-0.602 and 0.395	-0.636 and -0.505	-0.173 and -0.16	-0.123 and -0.0553	-0.394 and -0.255	0.118 and 0.409	-1 and -0.239
C=C[C@@H](OC)[C@H](O)c1ccc(O)c(F)c1	0.767 and -0.815	-0.324 and -0.472	0.576 and 0.268	-0.668 (inactive) and -2.09 (inactive)	-1.19 and -1.46	-1.5 and -1.29	-1.59 and -0.277	-2.7 and -1.75	-1.37 and -0.856	-2.04 and -0.759	-0.829 and -1.4	0.0695 and 0.896	-1.68 and -1.07	-0.692 and -1.45	-0.898 and -1.11	-0.328 and -0.268	-0.0553 and -0.0709	-0.564 and -0.908	-0.104 and -0.362	-1.14 and -0.617
COC(=O)C1=C(C)N(Cc2ccccc2)[C@]23O[C@](C(=O)OC)(C(=O)N2[C@@H]1c1ccccc1)[C@H]1C(=O)N(c2ccccc2)C(=O)[C@H]13	0.224 and 0.295	-0.0965 and 0.134	-0.362 and -0.418	0.0537 (inactive) and -0.654 (inactive)	0.775 and 1.09	0.989 and 0.463	0.367 and 0.392	0.514 and 0.835	0.629 and 0.666	0.111 and -0.155	-0.167 and 0.131	-0.716 and -0.479	0.688 and 0.613	0.361 and -0.212	-0.298 and -0.362	-0.197 and -0.0882	-0.304 and -0.0066	-0.341 and 0.0299	-0.233 and 0.633	1.34 and 1.08
C=CCN(CCCC)C(=O)C(c1cccs1)N(C(=O)/C=C\C(=O)O)c1c(Cl)cccc1CO (stereo not given)	0.129 and 1.61	-0.0631 and -0.131	1.25 and 0.906	0.173 (inactive) and 0.771 (inactive)	-2.81 and -1.97	-0.944 and -0.892	-2.16 and -2.02	-1.44 and -2.65	-3.42 and -2.44	-3.52 and -2.04	-1.23 and -1.01	-0.765 and -0.992	-3.75 and -3.83	-0.731 and -0.883	0.215 and 0.584	-0.328 and -0.303	-0.0769 and -0.221	-0.0173 and -0.0409	-1.53 and -1.41	-1.09 and -1.15
COC(=O)C1=C(C)N(Cc2ccccc2)C2=C3C(=O)N(C)C(=O)[C@@H]3[C@@](O)(C(=O)OC)C(=O)N2[C@@H]1c1ccccc1	-0.0387 and 0.0245	0.0287 and -0.103	-0.282 and -0.486	-0.18 (inactive) and -0.675 (inactive)	0.786 and 0.387	0.0745 and 0.608	0.533 and 0.834	0.285 and 0.502	0.103 and 0.211	0.476 and 0.292	-0.517 and 0.0656	-0.0888 and 1.05	0.356 and 0.796	-0.403 and -0.324	-0.668 and -0.691	-0.124 and -0.0735	-0.0035 and -0.16	-0.0705 and -0.272	0.015 and -0.101	0.871 and 0.167
